Results: PubChem BioAssay (NCI)
This is part of a sample that, as a whole, favours compounds with a hit. Of some 83,000 tested, about 20% had one in any assay.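 Each cell line was grown in a 96-well plate and treated with one concentration of compound for 48 hours. Values below 10 were considered active.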 Calls of active or inactive are those of the source.

What was measured:
Test in all cases: NCI-60 one-dose screen, 48 h (100 = growth as untreated, 0 = no growth, -100 = all killed)
NCI-H460 lung = conditions: 10 µM unless noted
HOP-92 NSCLC = conditions: 10 µM unless noted
A549/ATCC NSCLC = conditions: 10 µM unless noted
786-0 renal = conditions: 10 µM unless noted
COLO 205 colon = conditions: 10 µM unless noted
DU-145 prostate = conditions: 10 µM unless noted
K-562 leukemia = conditions: 10 µM unless noted
MDA-MB-231 breast = conditions: 10 µM unless noted
RXF 393 renal = conditions: 10 µM unless noted
SF-268 CNS = conditions: 10 µM unless noted
SF-295 CNS = conditions: 10 µM unless noted
SF-539 CNS = conditions: 10 µM unless noted
UACC-257 melanoma = conditions: 10 µM unless noted
M14 melanoma = conditions: 10 µM unless noted
HOP-62 NSCLC = conditions: 10 µM unless noted
NCI-H522 lung = conditions: 10 µM
MALME-3M melanoma = conditions: 10 µM unless noted
NCI-H322M lung = conditions: 10 µM unless noted

Measured: growth

COc1cccc(OC(=O)c2ccccc2)c1OC(=O)c1ccccc1
inactive: NCI-H460 lung 81.6% | HOP-92 NSCLC 40% | A549/ATCC NSCLC 78% | 786-0 renal 101% | COLO 205 colon 108% | DU-145 prostate 87.7% | K-562 leukemia 37.4% | MDA-MB-231 breast 75.4% | RXF 393 renal 86.3% | SF-268 CNS 72.4% | SF-295 CNS 83.6% | SF-539 CNS 92% | UACC-257 melanoma 87% | M14 melanoma 47.5%

Cc1nc2cc(Nc3nc(N4CCOCC4)nc(N4CCN(C)CC4)n3)ccc2n1Cc1ccccc1
inactive: HOP-62 NSCLC 95% | NCI-H460 lung 107% | HOP-92 NSCLC 82.9% | NCI-H522 lung 92.6% | A549/ATCC NSCLC 102% | 786-0 renal 97.5% | COLO 205 colon 111% | DU-145 prostate 114% | K-562 leukemia 90.3% | MALME-3M melanoma 106% | MDA-MB-231 breast 100% | RXF 393 renal 101% | SF-268 CNS 96.2% | SF-295 CNS 95.2% | SF-539 CNS 91.3% | UACC-257 melanoma 99.2% | M14 melanoma 110%

O/N=C/c1cccs1
inactive: NCI-H460 lung 108% | HOP-92 NSCLC 94% | NCI-H522 lung 106% | 786-0 renal 102% | COLO 205 colon 119% | DU-145 prostate 116% | K-562 leukemia 87.2% | MALME-3M melanoma 105% | MDA-MB-231 breast 112% | RXF 393 renal 107% | SF-268 CNS 111% | SF-295 CNS 95% | SF-539 CNS 96.9% | UACC-257 melanoma 98.5% | M14 melanoma 105%

Cn1c(=O)c(S(=O)(=O)c2ccccc2)cc2ccc3c(cnn3-c3ccc(Cl)cc3)c21
active: NCI-H522 lung -18.9%
inactive: HOP-62 NSCLC 87.3% | NCI-H460 lung 80.7% | HOP-92 NSCLC 39.8% | A549/ATCC NSCLC 65.5% | 786-0 renal 51.3% | COLO 205 colon 100% | DU-145 prostate 82.9% | K-562 leukemia 91.6% | MALME-3M melanoma 85.1% | MDA-MB-231 breast 75.7% | RXF 393 renal 55.8% | SF-268 CNS 80.6% | SF-295 CNS 90.2% | SF-539 CNS 45% | UACC-257 melanoma 83.4% | M14 melanoma 83.7%

Cn1c2c(cc(S(=O)(=O)c3ccccc3)c1=O)CCc1c-2cnn1-c1ccccc1Cl
active: NCI-H522 lung -72.1%
inactive: HOP-62 NSCLC 113% | NCI-H460 lung 106% | HOP-92 NSCLC 90.8% | A549/ATCC NSCLC 86.7% | 786-0 renal 102% | COLO 205 colon 113% | DU-145 prostate 120% | K-562 leukemia 95.5% | MALME-3M melanoma 108% | MDA-MB-231 breast 101% | RXF 393 renal 111% | SF-268 CNS 106% | SF-295 CNS 87.9% | SF-539 CNS 90.2% | UACC-257 melanoma 89.8% | M14 melanoma 110%

COc1cc(/C=C/C(=O)C2=C(/C=C/c3ccc(O)c(OC)c3)NC(=O)NC2c2ccc(O)c(OC)c2)ccc1O (stereo not given)
inactive: NCI-H322M lung 102% | HOP-62 NSCLC 123% | NCI-H460 lung 89.1% | HOP-92 NSCLC 88.9% | A549/ATCC NSCLC 78.9% | 786-0 renal 100% | DU-145 prostate 111% | K-562 leukemia 87% | MALME-3M melanoma 117% | MDA-MB-231 breast 67.7% | RXF 393 renal 97.1% | SF-268 CNS 93.5% | SF-295 CNS 93.1% | SF-539 CNS 87% | UACC-257 melanoma 85.6% | M14 melanoma 94%

COc1ccc(NC(=O)c2ccc3c(c2)nc(-c2ccc(Cl)cc2)n3-c2cc(C(C)(C)C)[nH]n2)cc1
inactive: NCI-H322M lung 85.5% | HOP-62 NSCLC 106% | NCI-H460 lung 101% | HOP-92 NSCLC 59.3% | NCI-H522 lung 73.7% | A549/ATCC NSCLC 79.7% | 786-0 renal 87.6% | DU-145 prostate 90.2% | K-562 leukemia 86% | MALME-3M melanoma 91.1% | MDA-MB-231 breast 95.4% | RXF 393 renal 79.1% | SF-268 CNS 76.2% | SF-295 CNS 67.8% | SF-539 CNS 87.6% | UACC-257 melanoma 96.4% | M14 melanoma 82.3%

Cn1c2ccccc2c2nn(Cc3ccccc3)c(=O)nc21
inactive: NCI-H322M lung 113% | HOP-62 NSCLC 94.2% | NCI-H460 lung 102% | NCI-H522 lung 103% | A549/ATCC NSCLC 105% | 786-0 renal 108% | COLO 205 colon 119% | DU-145 prostate 113% | K-562 leukemia 109% | MDA-MB-231 breast 103% | RXF 393 renal 103% | SF-268 CNS 103% | SF-295 CNS 97.4% | SF-539 CNS 99.7% | UACC-257 melanoma 101% | M14 melanoma 104%

COc1ccc(-c2c3c(N)c4c(nc3nc3c2c(C)nn3-c2ccccc2)CCCC4)cc1
inactive: HOP-62 NSCLC 89.3% | NCI-H460 lung 73.8% | HOP-92 NSCLC 28.9% | NCI-H522 lung 60.6% | 786-0 renal 70.8% | COLO 205 colon 73.4% | DU-145 prostate 80.4% | K-562 leukemia 11.9% | MALME-3M melanoma 113% | MDA-MB-231 breast 76.1% | RXF 393 renal 84.2% | SF-268 CNS 86% | SF-295 CNS 84.9% | SF-539 CNS 91.8% | UACC-257 melanoma 108% | M14 melanoma 87.9%
